# Screening results: PubChem BioAssay, National Center for Advancing Translational Sciences (NCATS)
# TSG101-PTAP inh = qHTS Assay for Iinhibitors of HIV-1 Budding by Blocking the Interaction of PTAP/TSG101; 340,000 tested, under 10 active; Potency, µM (series often up to 115 µM), for inactives: top-dose activity change, negative = inhibition, usual class: inhibitors; Fluorescence polarization, FITC-PTAP peptide / Tsg101 binding; Tumor susceptibility gene 101 protein (Homo sapiens), Q99816; active means well fitted inhibition curve with a large enough effect in the main read-out, with a control signal flat, not every such curve was filed as active; inconclusive means small, poorly fitted or top-dose-only effect, or effect the other way, or a change in a side signal; inactive means no such curve, though single readings can be large or run the other way; further: potency means the concentration at half of the fitted maximal effect; % of control where 0% means no effect
# Target sequence (Q99816 whole entry, looked up): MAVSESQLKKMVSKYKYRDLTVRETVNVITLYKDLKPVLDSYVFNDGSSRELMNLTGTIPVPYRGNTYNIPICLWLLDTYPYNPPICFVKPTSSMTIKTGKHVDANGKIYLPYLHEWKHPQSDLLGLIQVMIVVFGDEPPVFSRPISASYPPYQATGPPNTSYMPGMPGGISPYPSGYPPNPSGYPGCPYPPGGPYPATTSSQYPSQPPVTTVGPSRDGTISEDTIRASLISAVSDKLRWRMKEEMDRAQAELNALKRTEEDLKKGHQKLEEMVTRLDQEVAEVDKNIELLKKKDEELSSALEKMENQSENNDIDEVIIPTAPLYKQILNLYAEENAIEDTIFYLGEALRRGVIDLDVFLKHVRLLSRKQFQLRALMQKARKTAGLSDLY
#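 Fluorescence polarization binding of Tsg101 binding domain (10 uM final) to FITC-labeled PTAP peptide (50 nM final) in HEPES pH 7.5 buffer with NaCl, Tween 20, EDTA, TCEP. Compounds added before peptide; binding 20 min at RT.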
# VDR inh = Inhibitors of the vitamin D receptor (VDR): qHTS; actives 0.93% (n = 400,000); VDR-SRC2-3 peptide fluorescence polarization, 2 h; Vitamin D3 receptor (Homo sapiens), P11473; Potency, µM, inactives show max response, negative = inhibition, most hits filed as inhibitors; further: potency means the concentration at half of the fitted maximal effect; on the % scale 0 is the no-effect control and ±100 the full control effect
#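 Fluorescence polarization assay of small-molecule disruption of VDR binding to coregulator peptide SRC2-3. Compounds and controls pin-transferred, then read after 2 h incubation at ambient room temperature.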
# uPA surface inh = qHTS for Inhibitors of Cell Surface uPA Generation | AID 540303, 2011 | cell surface uPA generation assay, qHTS | Potency, µM (highest dose often 38.3 µM), inactives show top-dose activity change, negative = inhibition, usual class: inhibitors | actives 0.31% (n = 330,000); active means well fitted inhibition curve with a large enough effect; inconclusive means small, poorly fitted or top-dose-only effect; inactive means no such curve, though single readings can be large or run the other way; tested in mouse RAW 264.7 cells; further: potency means the concentration at half of the fitted maximal effect; on the % scale 0 is the no-effect control and ±100 the full control effect; nearly all actives have a fitted effect of over 55% in size
# TSHR antagonist = Antagonists of the Thyroid Stimulating Hormone Receptor: HTS campaign; TSHR-expressing cells, TSH-stimulated cAMP HTRF, 2 h; hits give low values; activity change, negative = inhibition, % at 11.5 µM; actives 0.2% (n = 330,000);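 active means activity change below a set negative limit, meaning inhibition stronger than a set level, cut at about -70% in these data; inconclusive means activity change between two set negative limits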; further: on the % scale 0 is the no-effect control and ±100 the full control effect
#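 TSHR-expressing cells, 200/well, pre-treated with compound, then stimulated with EC80 TSH (4nM final) for 2 hours at 37 deg C. cAMP measured by competitive HTRF: anti-cAMP cryptate antibody in lysis buffer plus cAMP-d2, read after 30 minutes at room temperature.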
# PLK1 PBD block = qHTS for Inhibitors of PLK1-PDB (polo-like kinase 1 - polo-box domain): Primary Screen; Serine/threonine-protein kinase PLK1 (Homo sapiens), P53350; Plk1 PBD binding of FITC phosphopeptide, fluorescence polarization; Potency, µM, for the others: max response, negative = inhibition, most hits filed as inhibitors; actives 2.8% (n = 360,000); AID 720504, 2013; further: potency means the concentration at half of the fitted maximal effect; series mostly up to about 57 µM; on the % scale 0 is the no-effect control and ±100 the full control effect; nearly all actives have a fitted effect of over 65% in size
# TbPYK confirm = qHTS of Trypanosoma Brucei Inhibitors: Confirmatory Assay for Cherry-picked Compounds; shares compounds with PLK1 PBD block; recombinant TbPYK, Kinase-Glo ATP luminescence; Potency, µM (top dose mostly 76.9 µM), for inactives: at the highest dose activity change, negative = inhibition, hits mostly inhibitors; actives 67% (n = 890); AID 720569, 2013; further: potency means the concentration at half of the fitted maximal effect; on the % scale 0 is the no-effect control and ±100 the full control effect; nearly all actives have a fitted effect of over 70% in size
# TbPYK ADP-Glo = qHTS of Trypanosoma Brucei Inhibitors: Orthogonal Assay for Cherry-picked Compounds; Potency, µM (doses to about 76.9 µM), for inactives: at the highest dose activity change, negative = inhibition, usual class: inhibitors; shares compounds with PLK1 PBD block; recombinant TbPYK, ADP-Glo luminescence, 60 min; actives 62% (n = 890); further: potency means the concentration at half of the fitted maximal effect; on the % scale 0 is the no-effect control and ±100 the full control effect; nearly all actives have a fitted effect of over 75% in size
# * marks the source's active call; other numbers are inactive results; ? = inconclusive; / = no result given. Shown are actives, neighbours in structure and some others; about 3.1% of the full set was active somewhere. Unless noted, the call rests on the fitted dose curve; in most records, active means well fitted curve in the direction sought with a large enough effect; inconclusive means small, poorly fitted or top-dose-only effect, or another doubt; inactive means no such curve, though single readings can be large; an effect the other way counts as inactive or inconclusive.
SMILES,TSG101-PTAP inh,VDR inh,uPA surface inh,TSHR antagonist,PLK1 PBD block,TbPYK confirm,TbPYK ADP-Glo
Cc1c(Cl)cccc1NC(=O)c1ncoc1-c1ccco1,/,7%,/,/,/,/,/
Cc1ccc(-c2csc(NC(=S)NC(=O)c3cccs3)n2)cc1,-4%,-15%,-3%,-2,-1%,/,/
CN1CCN(Cc2c(O)ccc3cc(-c4ccccc4)c(=O)oc23)CC1,/,12%,/,/,/,/,/
CCCCn1c(N)c(N(CCOC)C(=O)c2ccc(F)c(S(=O)(=O)N3CCOCC3)c2)c(=O)[nH]c1=O,-1%,-7%,-3%,-9,-3%,/,/
Cc1ccc(C(=S)N2CCN(Cc3ccccc3)CC2)cc1,0%,?,1%,-5,8.4µM*,8.9µM*,13µM*
Cc1ccc2nc(-c3cccs3)c(Nc3ccccc3)n2c1,/,8%,/,/,/,/,/
CC(N)(C(=O)O)c1ccc(S(=O)(=O)O)cc1 (centres undefined),/,9%,/,/,/,/,/
CC1=C(/C=C/C(C)=C/C=C/C(C)=C/CO)C(C)(C)CCC1,0%,?,-11%,/,-8%,/,/
COC(=O)c1ccc(NC(=O)Cn2c(=O)nc(-c3ccccc3)c3ccccc32)cc1,/,9%,/,/,/,/,/
CC1(C)OC(=O)C(=Cc2ccc(-c3ccc(S(N)(=O)=O)cc3)o2)C(=O)O1,-4%,79µM*,2%,-1,1.3µM*,13µM*,16µM*
O=C(CCCCn1c(=S)[nH]c2ccsc2c1=O)NCc1ccc2c(c1)OCO2,-2%,-15%,-12%,-4,-27%,0.35µM*,1.1µM*
CCOc1cc(C=C(C(=O)OC)C(=O)OC)ccc1OCc1ccc([N+](=O)[O-])cc1,-13%,?,-12%,-32,-18%,/,/
Cc1cccc(NC(=O)CN2C(=O)N/C(=C/c3ccc(C)o3)C2=O)c1,11%,?,-5%,12,3%,?,35µM*
Cn1nnnc1Sc1ncnc2scc(-c3ccccc3C(F)(F)F)c12,-1%,-20%,?,9,/,13µM*,28µM*
COCCn1c(SCCN2CCOCC2)nc2c1c(=O)[nH]c(=O)n2C,3%,?,5%,-8,12µM*,10µM*,14µM*
Cc1nc2sc(C(=O)O)c(N)c2c2c1COC(C)(C)C2,-2%,?,2%,1,?,?,18µM*
CCCn1c(SCC(=O)c2cc(OC)ccc2OC)nnc1C(C)C,-5%,-16%,-4%,13,?,16µM*,16µM*
CCOC(=O)C1=C(C)N=c2s/c(=C/c3cccc([N+](=O)[O-])c3O)c(=O)n2C1c1cc(OC)c(OC)c(OC)c1 (centres undefined),1%,?,-4%,7,27µM*,32µM*,?
CC(C)Sc1nc2sc3c(c2c(=O)n1-c1ccccc1)CCCC3,/,-16%,/,/,/,/,/
Cc1ccc(NNS(=O)(=O)c2ccc(C)cc2)cc1,1%,?,-4%,1,3.8µM*,8.9µM*,?
Cc1nc(Nc2nc3ccccc3o2)nc(C)c1C,-1%,?,-4%,8,30µM*,-16%,1%
CCN(CC)C(=O)CSC1=C(C#N)C(c2cccs2)C=C(C)N1 (centres undefined),-4%,4%,1%,-10,?,14µM*,14µM*
CCCCCCCCSC1=CC(=O)C(OC)=C(OC)C1=O,/,/,/,/,2.4µM*,2.8µM*,4µM*
COc1ccc(S(=O)(=O)N2CCOCC2)cc1C(=O)N1CCCC1,-4%,-19%,18%,0,0%,/,/
CCCn1c(O)c(C=Nc2ccccc2)sc1=S,-1%,11%,2%,-5,-10%,/,/
SMILES,TSG101-PTAP inh,VDR inh,uPA surface inh,TSHR antagonist,PLK1 PBD block,TbPYK confirm,TbPYK ADP-Glo
N#C/C(=C\c1ccco1)c1nc2ccccc2s1,?,-2%,-26%,-1,-12%,/,/
Cc1ccc(S(=O)(=O)N2CCOCC2)cc1NC(=O)CSc1nc(N)cc(N)n1,1%,-11%,11%,25,-6%,/,/
CC(=O)Oc1ccc(N2C(=O)C3C4C=CC(CO)(O4)C3C2=O)cc1 (centres undefined),0%,45µM*,3%,12,27µM*,-48%,?
CSc1sccc1/C=N/O,-8%,5%,2%,10,0%,/,/
CCc1ccc(C2CC(=O)N3CN(c4ccccc4)CSC3=C2C#N)cc1 (centres undefined),-1%,16µM*,-9%,-4,21µM*,3.5µM*,4µM*
COC(=O)c1[nH]c2c(c1C)C(=O)CC(c1cccc(OC)c1)C2 (centres undefined),1%,-9%,-9%,-9,-4%,/,/
N#Cc1c(C(F)(F)F)cc(-c2ccccc2)[nH]c1=O,-6%,2%,3%,-6,-9%,/,/
CC(C)C1Nc2ccc(C(=O)O)cc2C2C=CCC21 (centres undefined),-16%,?,-1%,7,?,?,?
COc1ccc(N2CSC3=C(C#N)C(c4ccc(OC)c(OC)c4)CC(=O)N3C2)c(OC)c1 (centres undefined),-3%,32µM*,-19%,-8,7.5µM*,0.79µM*,5µM*
O=S(=O)(/N=S1\CC=CCN1S(=O)(=O)c1ccccc1)c1ccccc1 (centres undefined),-7%,/,-2%,/,3.4µM*,0.5µM*,1.4µM*
CC1C/C(=C/c2ccco2)C(=O)/C(=C/c2ccco2)C1 (centres undefined),/,/,/,9,/,/,/
CCOc1ccccc1NC(=O)NCc1ccc2c(c1)CCN2C(=O)c1ccccc1,/,4%,/,/,/,/,/
Cc1ccc(/C=C/C(=O)NCCc2ccccc2)o1,-1%,71µM*,-2%,10,27µM*,?,?
O=C(Cn1cnc2onc(-c3ccc(F)cc3)c2c1=O)Nc1cccc(C(F)(F)F)c1,/,25%,/,/,/,/,/
Cn1cccc1C(=O)C(=O)Nc1cc(Cl)cc(Cl)c1,1%,?,2%,-35,3µM*,-2%,3%
O=C(O)c1cc(N=Nc2c(O)ccc3ccccc23)cc(C(=O)O)c1,-1%,5%,18%,1,9.5µM*,7.1µM*,13µM*
